Hit rate of the full screen: of about 94,000 compounds, about 6,200 (6.6%) were called active. Entries that show only a call come without a potency. Roughly 31% stayed inconclusive and do not appear here. This is one part of a sample in which actives are shown more often than they occur. Calls follow the shape of the dose curve; as a rule, active = well fitted inhibition curve with a large enough effect; inconclusive = small, poorly fitted or top-dose-only effect; inactive = flat fitted curve, though single readings scatter.
Assay: Cytotoxic Profiling in HEK 293 Cell Line of Diverse Libraries Using Quantitative High-Throughput Screening; also: nearly all actives have a fitted effect of over 60% in size
Details: HEK 293 viability, ATP luminescence (CellTiter-Glo), 48-72 h; series mostly up to 115 µM
How it was run: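 250 HEK 293 cells/well; compound by pintool; incubated 48 or 72 hr at 37 degree Celsius; CellTiter-Glo added, 10 min RT, luminescence imaged.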
Potency is read from the fitted curve at half-maximal effect.

Row | Compound | Potency
1 | COc1ccc(C2(C(=O)N3CCC4(CC3)NCCc3c4[nH]c4ccccc34)CC2)cc1 | 35.5 µM (active)
2 | CN(c1ccccc1)c1cc(=O)c2ccnc(Nc3cccc([S+](C)(=O)[O-])c3)c2o1 | 100 µM (active)
3 | CC1(C)[C@H](Cc2cc(CC3CCCCC3)on2)C[C@@H]1NC1CCOCC1 | 28.2 µM (active)
4 | OCc1ccc(-c2cc(-c3cccnc3)c3cncn3c2)cc1 | inactive
5 | Cc1ccc(Cl)cc1NC(=O)CN1C(=O)NC(c2ccc(Cl)cc2)C2=C1COC2=O (stereo not given) | 12.6 µM (active)
6 | Cc1cc2occ(CC(=O)N3CC[C@](C)(O)[C@@H](O)C3)c2cc1Cl | inactive
7 | Cc1cnc(C2CCC2)n1CC1CCN(C(=O)c2ccncc2)C1 (stereo not given) | inactive
8 | COC(=O)[C@@H]1C[C@@H](NC(=O)c2ccc(-c3nnn(C)n3)cc2)CN1C | inactive
9 | CCn1ccc(C(=O)NC2CCCN(c3cc(-c4ccc(F)cc4)[nH]n3)C2)n1 (stereo not given) | inactive
10 | CCOc1ccccc1C(=O)N1Cc2cnc(Cc3ccc(OC)cc3)nc2C1 | inactive
11 | O=C(NC1CCCN(c2nc3ncccc3o2)C1)c1ccc(F)cc1 (stereo not given) | inactive
12 | COCCNC(=O)[C@H]1C[C@H](Oc2cccnc2)CN1C(=O)NC1CCCCC1 | inactive
13 | COC(=O)[C@H]1CCCN1C(=O)[C@@H]1C[C@@H](NS(=O)(=O)c2cccs2)CCN1C(=O)COCC(=O)O | inactive
14 | COc1cccc(-c2ccc(CN3CCCC3C(=O)NCc3ccccc3Cl)cc2)c1 (stereo not given) | 31.6 µM (active)
15 | O=C(NC1CCCN(CCn2nc3n(c2=O)CCCC3)C1)c1ccc(F)cc1 (stereo not given) | inactive
16 | N#Cc1ccc(CN2CCCC3(COc4ccccc4[S+](=O)([O-])N3)C2)cc1 (stereo not given) | inactive
17 | Cn1ncc2c(C(=O)NCc3ccc(F)cc3F)cc(-c3ccccc3C(F)(F)F)nc21 | 31.6 µM (active)
18 | CCC1CN(C(=O)c2ccc(C#CC(C)(C)O)o2)CCN1C(C)C (stereo not given) | inactive
19 | COc1ccccc1Nc1ccnc(N2CCC(C(=O)NCc3ccc(C(F)(F)F)cc3)CC2)n1 | 31.6 µM (active)
20 | CC(C)CC(=O)N1CCCN(c2nnc3ccccn23)CC1 | inactive
21 | COC(=O)C[C@H]1CN(C(=O)OC(C)(C)C)CCN1 | inactive
22 | O=c1n(Cc2ccc(F)cc2)nc2n1CCCCC2 | inactive
23 | COC(=O)N1CCC2(CC1)C(=NC1CCCC1)NC(=O)N2c1cc(F)cc(F)c1 | inactive
24 | COCCn1c(C)cc(C(=O)N2CCCC(c3[nH]ccc3C(N)=O)C2)c1C (stereo not given) | inactive

Row | Compound | Potency
25 | COc1cccc([S+](=O)([O-])N2CCC(C(=O)N3CCC(N4CCOCC4=O)CC3)CC2)c1 | inactive
26 | CCn1cc(CN2CCOc3ccc(C(=O)NCc4ccccc4F)cc3C2)cn1 | inactive
27 | O=C1CCN(S(=O)(=O)c2cccc(F)c2)CCCC(C(=O)NCc2ccccc2)CCN1 (stereo not given) | inactive
28 | COCCN1C(=O)CS(=O)C12CCN(C(=O)NC1CCCC1)CC2 (stereo not given) | inactive
29 | CNC(=O)[C@H]1C[C@H](Oc2cccnc2)CN1C(=O)NCCc1ccccc1 | inactive
30 | COc1ccc(CC(=O)NC2CCN(c3ccc4nnc(C)n4n3)CC2)cc1 | inactive
31 | CC(=O)N1CCC(NC[C@@H]2C=C(C)[C@H](Cc3nc4ccccc4n3C)C[C@H]2C(C)C)CC1 | inactive
32 | CCOc1ccc(NC(=O)N2CCC3(CC2)SCC(=O)N3Cc2ccco2)cc1 | inactive
33 | CN1CCN([C@@H]2[C@H](O)[C@H](CO)O[C@@H]2CNS(=O)(=O)c2ccccc2)CC1 | inactive
34 | O=C(N[C@H]1CCN2C(=O)c3ccccc3NC(=O)[C@H]12)c1cccs1 | inactive
35 | CNC(=O)[C@@H](Cc1ccccc1)N1CCC[C@H]1C(=O)N1CCC1 | inactive
36 | COc1ccc(CC(=O)N2CCC(Cc3nc(-c4cnccn4)no3)CC2)cc1Cl | inactive
37 | O=C(NCc1cnn(Cc2ccccc2)c1)c1ccc2oc(-c3cccc(F)c3)nc2c1 | 7.08 µM (active)
38 | COCc1nncn1C1CCN(C(=O)c2ccccc2OC(F)(F)F)CC1 | inactive
39 | CCOc1ccc(C(=O)N2CCC(n3cc(-c4nc(C)no4)nn3)C2)cc1 (stereo not given) | inactive
40 | COc1ccc(CC(=O)NC2CCN(Cc3ccc(-c4ccccc4OC)cc3)C2)cc1 (stereo not given) | 39.8 µM (active)
41 | COCC(=O)N[C@@H]1CN(Cc2ccccc2OC(C)C)C[C@H]1CO | inactive
42 | CCC(C(=O)Nc1ccc2c(c1)CN(Cc1cc(F)cc(F)c1)C(=O)CO2)c1ccccc1 (stereo not given) | 44.7 µM (active)
43 | COc1ccc(CC(=O)N2CCc3nc(C4CC4)nc(-c4ccc(O)cc4)c3CC2)cc1 | inactive
44 | Cc1nn(-c2cccc(Br)c2)c(C)c1[C@@H]1C=C[C@@H](NS(=O)(=O)c2ccccc2)C1 | 44.7 µM (active)
45 | O=C(c1ccccc1F)N1CCCC2(CN[S+](=O)([O-])c3cccnc3N2)C1 (stereo not given) | inactive
46 | Cc1ccc(C(=O)N2C[C@H]3CN(C4CCOCC4)C[C@@]3(C(=O)O)C2)cc1 | inactive
47 | CN1CCCN(c2ccc(C(=O)N3CCC(N4CCOCC4)CC3)cn2)CC1 | inactive
48 | CC(C)(C)CC(=O)Nc1ccc2c(N3CCOCC3)ncnc2c1 | inactive

Row | Compound | Potency
49 | COCC(=O)N[C@H]1CC(C)(C)[C@@H]2C[C@@](C)(O)CC[C@]12CCC(=O)N1CCN(c2ccccc2OC)CC1 | inactive
50 | Cc1ccc(-c2ccc3nnc(CNC(=O)c4ccncc4)n3n2)cc1C | inactive
51 | O=C(NCc1ccccn1)c1ccc2nccn2c1 | inactive
52 | COC(=O)c1nc(NC(=O)Cn2nc3c(cc2=O)CCCCC3)sc1C | inactive
53 | Cc1nnc2ccc(N3CCC(NC(=O)c4ccccc4Cl)C3)nn12 (stereo not given) | inactive
54 | O=C(C1CCc2nnc(C3CCN([S+](=O)([O-])c4ccccc4)CC3)n21)N1CCOCC1 (stereo not given) | inactive
55 | Cc1ccc([S+](=O)([O-])N2CCC3(CC2)CC(=O)N(c2ccccc2)c2ccccc2O3)cc1 | 25.1 µM (active)
56 | O=C1c2c(nc(COc3ccccc3)n2Cc2ccccc2)NCCN1Cc1cccc(Cl)c1 | 31.6 µM (active)
57 | CC(=O)N1CCC(C(=O)NCC2CCN(c3cc(-c4ccc(C)cc4)[nH]n3)CC2)CC1 | inactive
58 | O=C(NCc1ccc2c(c1)OCO2)C1CCCN(Cc2cccc(-c3cccs3)c2)C1 (stereo not given) | 28.2 µM (active)
59 | COc1ccc(C(=O)N2CCC([C@@H]3CNC[C@H]3CO)CC2)cc1OC | inactive
60 | Cn1nnc(-c2ccc(C(=O)N3CCC4(CCCO4)CC3)cc2)n1 | inactive
61 | Cc1cc(C(=O)NCC2CCCN(Cc3nnc(-c4cccnc4)o3)C2)no1 (stereo not given) | inactive
62 | Cc1nc(CCNS(=O)(=O)Cc2cccc(Cl)c2)no1 | inactive
63 | Cc1cc2nc3n(c(=O)c2n1CC(=O)Nc1cc(F)cc(F)c1)CCCC3 | inactive
64 | Cc1cc(C(=O)N2CCC(N3C(=O)C(OCC4CC4)C34CCOCC4)CC2)nn1C (stereo not given) | inactive
65 | CCOC(=O)c1cccc(NC(=O)c2ccc3c(c2)N(C)C2CCCCN2C3=O)c1 (stereo not given) | 35.5 µM (active)
66 | Cc1noc([C@@H]2CC(F)(F)CN2C(=O)c2cc(C)on2)n1 | inactive
67 | CCCNC(=O)N1CCOC[C@H](Oc2cccnc2)C1 | inactive
68 | CN(Cc1ccccc1)C(=O)C[C@@H]1O[C@H](CNS(=O)(=O)c2ccc(Cl)cc2)[C@@H](O)[C@H]1O | inactive
69 | CN(C)[C@@H]1[C@@H](NC(=O)CCn2cnc3ccccc3c2=O)[C@H]2CCO[C@H]21 | inactive
70 | O=C(N1CCCC(Cc2nc(C3CCOCC3)no2)C1)C1(c2ccccc2)CC1 (stereo not given) | inactive
71 | COc1cccc(CC(=O)NC2CCN(c3cn[nH]c(=O)c3)CC2)c1 | inactive
72 | O=C(NCc1ccccc1F)C1(c2ccc(Cl)cc2)CCOCC1 | inactive

Row | Compound | Potency
73 | CC1=C[C@@H](CN2CCCC2)[C@H](C(C)C)C[C@H]1Cc1nnc(-c2ccc([N+](=O)[O-])cc2)o1 | 35.5 µM (active)
74 | CCOc1ccc(CC(=O)N2C[C@@H](N)C[C@H]2C(=O)NC(C)C)cc1 | inactive
75 | O=C(NC1CCCCC1)N1CCCCCC1c1nc(-c2cccnc2)no1 (stereo not given) | inactive
76 | C=CCNC(=O)C[C@@H]1CCN(C(=O)c2cccnc2)C[C@@H]1CC | inactive
77 | CCN1c2cc(C(=O)Nc3ccc(SC)cc3)ccc2C(=O)N2CCCCCC21 (stereo not given) | 22.4 µM (active)
78 | O=C(NCCc1ccccc1)c1nc2sccn2c1-c1ccccc1 | inactive
79 | CN(C)c1cccc(-c2cnc(Nc3ccc(N4CCOCC4)cc3)c3c2CCO3)c1 | 22.4 µM (active)
80 | CCC(C)NC(=O)C1COC2(CCN(C(=O)CC(C)(C)C)CC2)N1C(=O)c1cccc(OC)c1 (stereo not given) | inactive
81 | CCN1CCN(C(=O)c2ccc3nnc(Cc4ccc(Cl)cc4)n3c2)CC1 | inactive
82 | COC1CCC(C(=O)N2CCC3(CC2)OC(=O)N(Cc2ccccc2)C3(C)c2ccccc2)CC1 (stereo not given) | inactive
83 | CS(=O)(=O)N1CCC(C2CCN(C(=O)Cc3cccs3)C2)CC1 (stereo not given) | inactive
84 | CCOc1ccc(NC(=O)C2(Cc3cccnc3)CCCCC(=O)N2)cc1 (stereo not given) | inactive
85 | Cc1cc(C)n(CCC(=O)N[C@@H]2CN(S(C)(=O)=O)C[C@H]2CN(C)C)n1 | inactive
86 | CN1C(=O)CS(=O)(=O)C12CCN(C(=O)C1(c3ccccc3)CC1)CC2 | inactive
87 | O=C(NC1C[C@H]2CC[C@@H](C1)N2S(=O)(=O)c1ccc2c(c1)OCCO2)c1ccc(F)cc1 (stereo not given in full) | inactive
88 | O=[N+]([O-])c1cccc(-c2noc([C@@H]3C[C@@H](O)CN3Cc3cccnc3)n2)c1 | inactive
89 | CC1=C[C@@H](CNC2CCN(C)CC2)[C@H](C(C)C)C[C@H]1Cc1nc2ccccc2[nH]1 | 28.2 µM (active)
90 | COc1ccc(C(=O)N2CCOC3(CCN(C(=O)CN)CC3)C2)cc1 | inactive
91 | CC(c1ccon1)N(C)Cc1cnc(S(=O)(=O)C(C)C)n1Cc1ccccc1F (stereo not given) | inactive
92 | COc1ccc(-c2noc(CC3CCN(C(=O)CC4CCCCC4)CC3)n2)cc1 | 44.7 µM (active)
93 | Cc1ccc(CC(=O)N2CCC(Cc3nc(-c4cnccn4)no3)CC2)cc1 | inactive
94 | CCOC(=O)c1cn(C2CN(S(=O)(=O)c3cccc(F)c3)C2)nn1 | inactive
95 | COc1ccc(O[C@H]2COCCN(Cc3nccn3C)C2)cc1 | inactive

— PubChem BioAssay AID1345083 (National Center for Advancing Translational Sciences (NCATS), 2018)
